Measurements: PubChem BioAssay (EPA / NIEHS)
Active and inactive are the calls of the source. The calls were made as follows: active = hit-call score of the fitted dose curve at least 0.9, where 1 is the maximum; inactive = score below 0.9.

Tests used:
[1] = read-out: Vascular endothelial growth factor receptor 2 (Homo sapiens) (UniProt P35968); experiment: BSK_4H_VEGFRII: BioMAP Diversity Plus: 4H Assay for Vascular endothelial growth factor receptor 2 (VEGFR2) Biomarker Activity (AID 2283031); conditions: primary human endothelial cells (HUVEC); actives raise or lower the signal;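 as to AC50: cell-surface VEGFR2 protein level quantified by ELISA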
Procedure, shortened: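 Primary human umbilical vein endothelial cells in the BioMAP 4H system were dosed with test chemical, and 24 h later VEGFRII was measured by ELISA. Activity was fitted bidirectionally against DMSO as negative control and baseline.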

[2] = read-out: Vascular cell adhesion molecule 1 (VCAM1), VCAM1 (gene 7412); experiment: BSK_4H_VCAM1: BioMAP Diversity Plus: 4H Assay for Vascular cell adhesion molecule 1 (VCAM1) Biomarker Activity (AID 2283033); conditions: primary human endothelial cells (HUVEC); actives raise or lower the signal;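 as to outcome: cell-surface VCAM-1 protein measured by ELISA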
Procedure, shortened: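 Endpoint derived from bidirectional fitting against DMSO controls of VCAM-1 ELISA signal in umbilical vein endothelial cells sampled at 24 h following treatment.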

[3] = read-out: Interferon-gamma inducible Protein 10 (IP10), CXCL10 (gene 3627); experiment: BSK_BE3C_IP10: BioMAP Diversity Plus: BE3C Assay for Interferon-gamma inducible Protein 10 (IP10) Biomarker Activity (AID 2283034); conditions: primary human bronchial epithelial cells; actives raise or lower the signal
Procedure, shortened: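 Using primary human bronchial epithelial cultures, the assay captures IP-10 by ELISA one day (24 h) after exposure. Parallel SRB staining of total protein flags overt cytotoxicity. Fits run bidirectionally relative to DMSO.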

[4] = read-out: Monokine induced gamma interferon (MIG), CXCL9 (gene 4283); experiment: BSK_BE3C_MIG: BioMAP Diversity Plus: BE3C Assay for Monokine induced gamma interferon (MIG) Biomarker Activity (AID 2283035); conditions: primary human bronchial epithelial cells; actives raise or lower the signal;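 as to outcome: MIG protein measured by ELISA in BE3C cultures after 24 h of dosing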
Procedure, shortened: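 MIG level was determined by ELISA after 24 h chemical treatment of primary human bronchial epithelial cells. Values were fitted bidirectionally with DMSO as the negative control and activity baseline.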

[5] = read-out: Transforming growth factor beta 1 (TGFb1), TGFB1 (gene 7040); experiment: BSK_BE3C_TGFb1: BioMAP Diversity Plus: BE3C Assay for Transforming growth factor beta 1 (TGFb1) Biomarker Activity (AID 2283036;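 as to outcome: TGF-b1 protein level measured by ELISA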); conditions: primary human bronchial epithelial cells; actives raise or lower the signal
Procedure, shortened: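 In this human primary bronchial epithelial system, an ELISA quantified TGF-b1 one day after dosing. Endpoint changes in either direction were fitted relative to DMSO.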

[6] = read-out: Plasminogen activator inhibitor-1 (PAI1), SERPINE1 (gene 5054); experiment: BSK_BE3C_PAI1: BioMAP Diversity Plus: BE3C Assay for Plasminogen activator inhibitor-1 (PAI1) Biomarker Activity (AID 2283037); conditions: primary human bronchial epithelial cells; actives raise or lower the signal
Procedure, shortened: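 PAI-1 biomarker levels in treated human bronchial epithelial cells are determined by ELISA at 24 h. Both increases and decreases relative to DMSO are fitted.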

[7] = read-out: urokinase plasminogen activator (uPA), PLAU (gene 5328); experiment: BSK_BE3C_uPA: BioMAP Diversity Plus: BE3C Assay for urokinase plasminogen activator (uPA) Biomarker Activity (AID 2283038); conditions: primary human bronchial epithelial cells; actives raise or lower the signal;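 as to outcome: uPA protein level quantified by ELISA in cell cultures; uPA read one day after compound addition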
Procedure, shortened: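 Human primary bronchial epithelial cells were exposed to chemical for 24 h, then uPA levels were measured by ELISA. Responses were fitted bidirectionally against DMSO as negative control and baseline. Parallel SRB staining of total protein gauged overt cytotoxicity.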

[8] = read-out: Urokinase-type plasminogen activator receptor (uPAR), PLAUR (gene 5329); experiment: BSK_BE3C_uPAR: BioMAP Diversity Plus: BE3C Assay for Urokinase-type plasminogen activator receptor (uPAR) Biomarker Activity (AID 2283039); conditions: primary human bronchial epithelial cells; actives raise or lower the signal;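 as to outcome: cells exposed to compound for one day before measurement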
Procedure, shortened: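 A uPAR ELISA serves as the readout, taken 24 h after treating primary human bronchial epithelial cells. Responses in either direction are fitted against DMSO, which defines baseline activity.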

[9] = read-out: Interleukin-6 (IL6), IL6 (gene 3569); experiment: BSK_CASM3C_IL6: BioMAP Diversity Plus: CASM3C Assay for Interleukin-6 (IL6) Biomarker Activity for (AID 2283040); conditions: primary human coronary artery smooth muscle cells; actives raise or lower the signal
[10] = read-out: Tissue plasminogen activator (tPA), PLAT (gene 5327); experiment: BSK_BE3C_tPA: BioMAP Diversity Plus: BE3C Assay for Tissue plasminogen activator (tPA) Biomarker Activity (AID 2283041); conditions: primary human bronchial epithelial cells; actives raise or lower the signal;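 as to outcome: tPA level quantified by ELISA one day after compound addition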
Procedure, shortened: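 Bidirectional curve fitting relative to DMSO defined activity, with tPA detected by ELISA in chemically treated human bronchial epithelial primary cells at 24 hours.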

[11] = read-out: Interleukin-8 (IL8), CXCL8 (gene 3576); experiment: BSK_CASM3C_IL8: BioMAP Diversity Plus: CASM3C Assay for Interleukin-8 (IL8) Biomarker Activity (AID 2283042); conditions: primary human coronary artery smooth muscle cells; actives raise or lower the signal;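 also: IL-8 protein level quantified by ELISA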
[12] = read-out: Human Leukocyte Antigen - DR isotype (HLADR), HLA-DRA (gene 3122); experiment: BSK_CASM3C_HLADR: BioMAP Diversity Plus: CASM3C Assay for Human Leukocyte Antigen - DR isotype (HLADR) Biomarker Activity (AID 2283043); conditions: primary human coronary artery smooth muscle cells; actives raise or lower the signal;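 also: cell-surface HLA-DR protein level quantified by ELISA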
[13] = read-out: Macrophage colony-stimulating factor (MCSF), CSF1 (gene 1435); experiment: BSK_CASM3C_MCSF: BioMAP Diversity Plus: CASM3C Assay for Macrophage colony-stimulating factor (MCSF) Biomarker Activity (AID 2283044); conditions: primary human coronary artery smooth muscle cells; actives raise or lower the signal;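 also: M-CSF protein amount quantified by ELISA after 24 h exposure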
[14] = read-out: Low-density lipoprotein receptor (LDLR), LDLR (gene 3949); experiment: BSK_CASM3C_LDLR: BioMAP Diversity Plus: CASM3C Assay for Low-density lipoprotein receptor (LDLR) Biomarker Activity (AID 2283045); conditions: primary human coronary artery smooth muscle cells; actives raise or lower the signal;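 also: LDLR protein level on the cell surface quantified by ELISA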
[15] = read-out: Monocyte Chemoattractant Protein-1 (MCP1), CCL2 (gene 6347); experiment: BSK_CASM3C_MCP1: BioMAP Diversity Plus: CASM3C Assay for Monocyte Chemoattractant Protein-1 (MCP1) Biomarker Activity (AID 2283046); conditions: primary human coronary artery smooth muscle cells; actives raise or lower the signal;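 also: MCP-1 level quantified by ELISA 24 h after dosing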
[16] = BSK_CASM3C_Proliferation: Cell Proliferation Assessment in the BioMAP Diversity Plus: CASM3C Assay (AID 2283047); conditions: primary human coronary artery smooth muscle cells;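 also: sulforhodamine B total protein stain as relative cell number at 560 nm; sub-confluent cells exposed 48 h before staining; fitted both ways against DMSO so gain or loss of cell number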
[17] = read-out: Monokine induced gamma interferon (MIG), CXCL9 (gene 4283); experiment: BSK_CASM3C_MIG: BioMAP Diversity Plus: CASM3C Assay for Monokine induced gamma interferon (MIG) Biomarker Activity (AID 2283048); conditions: primary human coronary artery smooth muscle cells; actives raise or lower the signal
[18] = read-out: serum amyloid A (SAA), SAA1 (gene 6288); experiment: BSK_CASM3C_SAA: BioMAP Diversity Plus: CASM3C Assay for serum amyloid A (SAA) Biomarker Activity (AID 2283049); conditions: primary human coronary artery smooth muscle cells; actives raise or lower the signal;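 also: SAA protein level quantified by ELISA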
[19] = BSK_CASM3C_SRB: Viability Assessment in the BioMAP Diversity Plus: CASM3C Assay (AID 2283050); conditions: primary human coronary artery smooth muscle cells

In the case of `c1ccc2ccccc2c1`, the outcome [1] is reported as “inactive”, the outcome [2] is reported as “inactive” and the outcome [3] is reported as “inactive”. The outcome [4] was “inactive”, the outcome [5] was “inactive” and the outcome [6] was “inactive”. For the same molecule, the outcome [7] was “inactive”, the outcome [8] was “inactive” and the outcome [9] was “inactive”. For the same molecule, the outcome [10] was “inactive”, the outcome [11] was “inactive” and the outcome [12] was “inactive”. The outcome [13] was “inactive”, the outcome [14] was “inactive” and the outcome [15] was “inactive”. The outcome [16] was “inactive”, the outcome [17] was “inactive” and the outcome [18] was “inactive”. The outcome [19] was “inactive”.
For `CCN(Cc1cccc(S(=O)(=O)O)c1)c1ccc(C(=C2C=CC(=[N+](CC)Cc3cccc(S(=O)(=O)O)c3)C=C2)c2ccccc2S(=O)(=O)[O-])cc1`, the outcome [1] was “inactive”, the outcome [2] was “inactive” and the outcome [3] was “inactive”. For the same molecule, the outcome [4] was “inactive”, the outcome [5] was “inactive” and the outcome [6] was “inactive”. For the same molecule, the outcome [7] was “inactive”, the outcome [8] was “inactive” and the outcome [9] was “inactive”. The outcome [10] was “inactive”, the outcome [11] was “inactive” and the outcome [12] was “inactive”. For the same molecule, the outcome [13] was “inactive”, the outcome [14] was “inactive” and the outcome [15] was “inactive”. The outcome [16] was “inactive”, the outcome [17] was “inactive” and the outcome [18] was “inactive”. For the same molecule, the outcome [19] was “inactive”.
In the case of `Cc1cc(F)ccc1-c1cc(N2CC[C@@H](O)[C@H]2CO)ncc1N(C)C(=O)C(C)(C)c1cc(C(F)(F)F)cc(C(F)(F)F)c1`, the AC50 [1] is reported as 7.98 µM (active), the AC50 [2] is reported as 11.2 µM (active) and the AC50 [3] is reported as 13.3 µM (active). For the same molecule, the AC50 [4] was 13.9 µM (active), the AC50 [5] was 11.5 µM (active) and the AC50 [6] was 13 µM (active). The AC50 [7] was 14.8 µM (active), the AC50 [8] was 14 µM (active) and the AC50 [9] was 16.3 µM (active). For the same molecule, the AC50 [10] was 9.81 µM (active), the AC50 [11] was 27.8 µM (active) and the AC50 [12] was 26.5 µM (active). For the same molecule, the AC50 [13] was 26.1 µM (active), the AC50 [14] was 24.4 µM (active) and the AC50 [15] was 31 µM (active). For the same molecule, the AC50 [16] was 28.3 µM (active), the AC50 [17] was 30.1 µM (active) and the AC50 [18] was 31.7 µM (active). For the same molecule, the AC50 [19] was 29.2 µM (active).
For `CC(=O)N1CCN(c2ccc(OC[C@H]3CO[C@](Cn4ccnc4)(c4ccc(Cl)cc4Cl)O3)cc2)CC1`, the outcome [1] was “inactive”, the AC50 [2] was 33.6 µM (active) and the AC50 [3] was 29.4 µM (active). The outcome [4] was “inactive”, the outcome [5] was “inactive” and the outcome [6] was “inactive”. For the same molecule, the outcome [7] was “inactive”, the outcome [8] was “inactive” and the outcome [9] was “inactive”. The outcome [10] was “inactive”, the outcome [11] was “inactive” and the outcome [12] was “inactive”. The AC50 [14] was 2.94 µM (active), the outcome [15] was “inactive” and the AC50 [16] was 28 µM (active). For the same molecule, the outcome [17] was “inactive”, the outcome [18] was “inactive” and the outcome [19] was “inactive”.
With `O=c1c(-c2ccc(O)cc2)coc2cc(O)cc(O)c12` the outcome [1] was “inactive”, the AC50 [2] was 20 µM (active) and the outcome [3] was “inactive”. For the same molecule, the outcome [4] was “inactive”, the outcome [5] was “inactive” and the outcome [6] was “inactive”. The outcome [8] was “inactive”, the AC50 [9] was 11.1 µM (active) and the AC50 [10] was 9.33 µM (active). The AC50 [11] was 20 µM (active), the AC50 [12] was 27.6 µM (active) and the outcome [13] was “inactive”. The outcome [14] was “inactive”, the AC50 [15] was 28.6 µM (active) and the AC50 [16] was 11.7 µM (active). For the same molecule, the outcome [17] was “inactive”, the AC50 [18] was 20 µM (active) and the outcome [19] was “inactive”.
In the case of `CN1C(=O)CC[C@H]1c1cccnc1`, the outcome [1] is reported as “inactive”, the outcome [2] is reported as “inactive” and the outcome [3] is reported as “inactive”. The outcome [4] was “inactive”, the outcome [5] was “inactive” and the outcome [6] was “inactive”. The outcome [8] was “inactive”, the outcome [9] was “inactive” and the outcome [10] was “inactive”. For the same molecule, the outcome [11] was “inactive”, the outcome [12] was “inactive” and the outcome [13] was “inactive”. For the same molecule, the outcome [14] was “inactive”, the outcome [15] was “inactive” and the outcome [16] was “inactive”. The outcome [17] was “inactive”, the outcome [18] was “inactive” and the outcome [19] was “inactive”.
